Experimental data as given in PubChem BioAssay (NCATS).
Records with an inconclusive call do not appear. Entries that show only a call come without a potency. A number with no mark means an inactive call. Active and inactive are the calls of the source. The call rests on the fitted dose curve; in most records, active means well fitted inhibition curve with a large enough effect; inconclusive means small, poorly fitted or top-dose-only effect; inactive means no such curve, though single readings can be large or run the other way.

Each molecule was assayed against Rap guanine nucleotide exchange factor 3 (Homo sapiens) (UniProt O95398) (assay: Counterscreen qHTS for antagonist of cAMP-regulated guanine nucleotide exchange factor 3 (EPAC1) (AID 1645888;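 further: fluorescence loss as bound BODIPY-GDP is released from Rap1B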)). Settings: Rap1B-BODIPY-GDP nucleotide exchange, fluorescence; series mostly up to 154 µM.
Method in brief: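 Measured: fluorescence of BODIPY-GDP bound to Rap1B, which falls as exchange proceeds. Conditions include 50 uM competing GDP, 5 and 30 min reads, and a later cAMP challenge for antagonist detection.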

Sequence of Rap guanine nucleotide exchange factor 3 (Homo sapiens) (O95398 whole entry, looked up): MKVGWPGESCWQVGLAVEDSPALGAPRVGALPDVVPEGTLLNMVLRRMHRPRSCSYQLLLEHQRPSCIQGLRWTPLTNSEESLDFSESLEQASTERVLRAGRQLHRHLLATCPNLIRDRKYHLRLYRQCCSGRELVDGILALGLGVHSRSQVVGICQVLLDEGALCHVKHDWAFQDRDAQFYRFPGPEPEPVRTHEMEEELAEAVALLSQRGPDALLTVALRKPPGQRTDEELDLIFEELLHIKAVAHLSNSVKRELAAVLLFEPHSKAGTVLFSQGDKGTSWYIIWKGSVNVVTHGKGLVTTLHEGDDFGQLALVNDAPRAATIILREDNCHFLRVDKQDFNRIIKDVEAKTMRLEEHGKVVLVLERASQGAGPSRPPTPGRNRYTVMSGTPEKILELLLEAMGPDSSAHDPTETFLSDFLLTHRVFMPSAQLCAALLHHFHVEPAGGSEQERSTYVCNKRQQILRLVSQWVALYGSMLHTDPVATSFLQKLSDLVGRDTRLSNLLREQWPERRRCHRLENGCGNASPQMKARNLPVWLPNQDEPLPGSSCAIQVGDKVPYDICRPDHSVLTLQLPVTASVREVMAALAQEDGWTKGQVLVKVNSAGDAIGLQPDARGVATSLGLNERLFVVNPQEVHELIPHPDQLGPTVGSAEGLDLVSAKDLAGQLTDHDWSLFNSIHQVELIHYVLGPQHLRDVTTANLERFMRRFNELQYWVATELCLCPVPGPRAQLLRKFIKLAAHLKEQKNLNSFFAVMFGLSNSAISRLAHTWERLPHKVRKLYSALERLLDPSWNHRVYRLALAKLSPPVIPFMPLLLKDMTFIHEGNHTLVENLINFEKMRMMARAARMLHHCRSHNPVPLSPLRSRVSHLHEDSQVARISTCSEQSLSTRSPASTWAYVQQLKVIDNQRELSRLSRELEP

Structure (SMILES) | activity change, negative = inhibition | Potency
COc1ccc(C2CC(=O)Oc3ccc(OC)cc32)cc1 (stereo unspecified) | -2.08% [at 30.8 µM] | 
CCCCC[C@@H]1C=C(C(=O)O)[C@H](c2ccc(Cl)c(Cl)c2)N1S(=O)(=O)c1ccc(C)cc1 |  | inactive
Cc1ccc(C2(c3noc(CN(C)CC4CCCCO4)n3)CCCC2)cc1 (stereo unspecified) | -7.57% [at 30.8 µM] | 
Cc1ccc(C2N(c3cccc(Cl)c3)C(=O)N3CCCN23)cc1 (stereo unspecified) | -4.78% [at 30.8 µM] | 
COC(=O)c1cn(C(=O)c2ccc(OC)c(OC)c2)c2ccccc12 | -11% [at 30.8 µM] | 
COC(=O)c1cn(S(=O)(=O)c2ccccc2)c2ccccc12 |  | inactive
COc1ccc(C(=O)N(Cc2ccccc2)c2cccc(C)c2)cc1 |  | inactive
Cc1ccc(CN(Cc2ccco2)C(=O)c2ccco2)cc1 | -4.7% [at 30.8 µM] | 
O=C(O)CCCN1C(=O)/C(=C/c2cn(-c3ccccc3)nc2-c2cccs2)SC1=S |  | inactive
COc1ccc(-c2ccc(CCC(=O)O)n2-c2ccc(Cl)cc2C)cc1 |  | inactive
CC1CCCN(C2(O)C(=O)Nc3ccc(Br)cc32)C1 (stereo unspecified) |  | inactive
O=c1cc(N2CCCCC2)c(-c2ccccc2)nn1Cc1ccccc1 |  | inactive
COc1ccc2c(c1)CCc1c(C(=O)N3CCCc4ccccc43)noc1-2 |  | inactive
COC(=O)C1=NN(c2ccccc2)C2(S1)SC(C(C)=O)=C(C)N2c1ccccc1 (stereo unspecified) |  | inactive
CCN(Cc1cc(=O)oc2cc(C)ccc12)c1ccccc1 |  | inactive
O=C(O)Cc1ccc(NC(=O)C(c2ccccc2)c2ccccc2)cc1 | -6.7% [at 30.8 µM] | 
